# VACV mCherry inh: inhibitors of vaccinia virus infection (mCherry reporter signal); Vaccinia virus mCherry reporter infection, fluorescence; Potency, µM (top dose mostly 36.5 µM), usual class: inhibitors; hit rate 0.63% among 310,000; AID 720579; calls by dose curve; tested in A549 cells; also: nearly all actives have a fitted effect of over 35% in size
# FMDV inh: blocks foot and mouth disease virus; FMDV antiviral cell-based qHTS; Potency, µM (doses to about 57.9 µM), most hits filed as inhibitors; hit rate 1.2% among 410,000; AID 1159524; calls by dose curve; tested in HEK293T cells; also: read-out not given here; nearly all actives have a fitted effect of over 45% in size
# HCV inhibitor: blocks hepatitis C virus | Potency, µM (series often up to 41.8 µM), most hits filed as inhibitors | hit rate 3.4% among 340,000 | AID 651820 | Huh7.5.1 HCVcc-Cre infection, luciferase reporter, 44 h; active = well fitted inhibition curve with a large enough effect; inconclusive = small, poorly fitted or top-dose-only effect, or another doubt; inactive = no such curve, though single readings can be large or run the other way
#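 A cell-based infection assay in which seeded cells (1,000 per well) receive test compound after 4 h, are inoculated with HCVcc-Cre at approximately 0.5 moi, and are incubated 44 h before luminescence detection.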
# HCMV antiviral: human cytomegalovirus inhibition | HFF cells, HCMV-luciferase reporter, 72 h; stronger effect = lower value | activity change, negative = inhibition, % at 57.5 µM | hit rate 4.5% among 410,000; in the data active = activity change below about -60%; inconclusive = no clear call, values can overlap the other calls; inactive = above about -39%
#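 Compounds were evaluated in HFFs infected with an HCMV luciferase reporter virus (MOI 1 PFU/cell). Luciferase in lysates collected 72 h post infection served as the replication measure.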
# Vaccinia Venus: vaccinia inhibition (Venus reporter) | Vaccinia virus Venus reporter expression, fluorescence | hit rate 0.46% among 330,000 | Potency, µM (series often up to 36.5 µM), most hits filed as inhibitors; calls by dose curve; tested in A549 cells; also: nearly all actives have a fitted effect of over 30% in size
# Hits are given with their value; . = inactive; ? = inconclusive; / = no result given; + = active, no number; [ ] = dose if it differs, or a comment. Shown are actives, neighbours in structure and some others; about 7.3% of the full set was active somewhere.
SMILES,VACV mCherry inh,FMDV inh,HCV inhibitor,HCMV antiviral,Vaccinia Venus
COc1ccc(C(C)=O)cc1CSc1nnc(Nc2ccccc2C)s1,/,.,?,-62,/
O=C1COCc2cc(-c3cccnc3)ccc2N1Cc1ccc2c(c1)OCO2,/,/,/,.,/
O=S(=O)(Nc1ccc(Cl)cc1)c1ccc2c(c1)CCO2,.,.,.,.,?
COc1ccc(Nc2cc(C(=O)NCCCN(C)Cc3ccccc3)c3ccccc3n2)cc1OC,.,.,/,-100,.
COc1ccc2cc(CO)c3cc(OC)c(OC)cc3c2c1,?,.,13µM,.,?
Cn1ncc(C(=O)N2CCN(c3ccccc3F)CC2)c1C1CCN(C(=O)OC(C)(C)C)CC1,.,.,/,?,.
Cn1c(=O)oc2cc(S(=O)(=O)N3CCCC(C(=O)N4CCN(c5cccc(Cl)c5)CC4)C3)ccc21 (configuration not stated),?,25µM,/,?,?
Cc1nc(N=Nc2cc(S(=O)(=O)O)ccc2S(=O)(=O)O)c(COP(=O)(O)O)c(C=O)c1O,/,.,/,/,/
O=C(N/N=C/c1ccccc1O)c1ccc2c(c1)OCO2,?,.,5.6µM,-92,?
c1ccc(COc2ccc(-c3cc4nc(NCc5ccc6c(c5)OCO6)ccn4n3)cc2)cc1,?,.,/,-64,.
CNC(=O)c1ccc(NC(=O)c2cc(S(=O)(=O)N(C)C)ccc2N2CCCC2)cc1,/,.,.,-100,/
O=C1CC(c2ccc(F)c(Br)c2)C2=C(CCCC2=O)N1 (configuration not stated),.,?,.,-102,.
CC[C@]1(C(=O)OC)[C@H]2C(=O)N(Cc3ccccc3)C(=O)[C@H]2[C@H]2CN=C(SCC3CC3)N21,.,.,?,.,.
CCCC1CCC(c2ccc(C(=O)NN)cc2)CC1 (configuration not stated),.,.,.,-79,.
COc1ccc(S(=O)(=O)Nc2ccc3c(c2)OCO3)cc1OC,/,.,.,.,/
COc1ccc(-c2nc(C)sc2CC(=O)O)cc1,.,.,.,-83,.
CC(C)c1nc2oc3c(NCc4cccnc4)ncnc3c2c2c1CCC2,/,.,7.1µM,.,/
CC(C)CN1CCC2(CC1)CCN(C(=O)c1csnn1)CC2,/,.,/,/,/
COc1ccc(F)cc1S(=O)(=O)N1CCC(C(N)=O)CC1,?,.,.,.,13µM
CCN(CC)CCNC(=O)c1ccc(Cn2c(=O)c3cccn3c3cccnc32)cc1,.,.,/,.,.
Cc1[nH]c2ccccc2c1C(c1c[nH]c2ccccc12)c1c(C)[nH]c2ccccc12,.,/,/,/,.
COc1cc(OC)cc(-c2nc3n(n2)C(c2ccccc2)C(C(N)=O)=C(C)N3)c1 (configuration not stated),.,.,/,.,.
OC(COC(c1ccc(Cl)cc1)c1ccc(Cl)cc1)CN1CCCC1 (configuration not stated),/,.,5.6µM,.,/
NC(=S)N=Nc1c(O)n(CCCl)c2ccc(Cl)cc12,2.2µM,?,?,.,?
Cn1c(=O)n(C)c2cc(CNCc3ccc(F)cc3)ccc21,.,.,/,.,.
SMILES,VACV mCherry inh,FMDV inh,HCV inhibitor,HCMV antiviral,Vaccinia Venus
Cc1ccc(-c2nc(-c3cc4cccc(OCc5cccc(F)c5)c4oc3=O)no2)cc1,.,.,/,.,.
CCN1CCN(C(=O)c2cnn(-c3ccc(F)cc3F)c2C2CCN(C(=O)OC(C)(C)C)CC2)CC1,.,.,/,+,.
CCOC(=O)c1ccc(CC2S/C(=C(\C#N)C(C)=O)NC2=O)cc1 (configuration not stated),.,.,.,.,.
CCOC(=O)C(CC)/C(C)=N\NC(=O)c1ccccc1O (configuration not stated),?,.,.,-90.4,?
Cc1cc(C)c(Cc2c(C)nc3c(C(=O)NCc4ccco4)cnn3c2C)c(C)c1,.,18µM,8.9µM,-99,.
C[C@H]1CN([C@@H](C)CO)C(=O)Cc2cc(NC(=O)CCC(F)(F)F)ccc2O[C@H]1CN(C)S(=O)(=O)c1ccc(Cl)cc1,.,.,?,.,?
C=CCSc1nc(N)c(C(=O)Nc2ccccc2)cc1C#N,/,?,3.55µM,.,/
CN(C)Cc1c(O)ccc2[nH]cnc12,/,.,?,-95,.
CC(=O)Nc1ccc(S(=O)(=O)Nc2ccc3c(c2)OCCO3)cc1Cl,.,.,?,-88,.
Cc1ccc(Cl)cc1N1CCN(C(=O)C2CCN(S(=O)(=O)c3cn(C)cn3)CC2)CC1,.,.,/,.,.
C#CCNC(=O)c1cc2cccnc2nc1N,/,/,/,.,/
C#CCOCCOCCOCCNc1nc(N2CCN(C(=O)CCCCCCCCCCNC(=O)Cn3cc(C[C@@H](C)O)nn3)CC2)nc(N2CCN(C(=O)CCCCCCCCCCNC(=O)[C@@H](CCC(=O)O)n3cc(CCCCCN)nn3)CC2)n1,?,.,.,.,.
COc1ccc(OC)c2[nH]c(=O)c(CCNC(=O)c3ccc(S(=O)(=O)N4CCCC4)cc3)cc12,.,?,11µM,.,.
CCOc1ccc2c(c1)c(N=NC(N)=S)c(O)n2C,/,.,.,.,/
N#Cc1c(NC(=O)c2ccccc2)sc2c1CCCCC2,/,.,?,.,.
COC(=O)Cc1ccc(NC(=S)N2CCN(c3cc(Cl)ccc3C)CC2)cc1,.,?,10µM,-70,.
Clc1ccc(-c2ccnc(-n3cccc3)n2)s1,.,.,.,?,.
CCCCN(C)C(=O)c1sc(=O)n(Cc2ccccc2C#N)c1C,.,.,/,.,.
CCCCn1c(NC(=O)C2CCCCC2)nc2ccccc21,/,.,12.6µM,.,?
Cc1cc(C)c(C#N)c(SCc2ccccc2[N+](=O)[O-])n1,.,.,.,-97,.
CCC(NC(=O)c1cc(COc2cncc(Cl)c2)on1)c1ccc(C)cc1 (configuration not stated),.,.,.,-99.2,.
CCCn1c(CN2CCN(c3ccc(OC)cc3)CC2)nc2c1c(=O)[nH]c(=O)n2C,.,.,/,.,.
N#Cc1c2ccc(OCC(N)=O)cc2n2ccccc12,/,.,12.6µM,.,/
COc1ccc(CNC(=O)COc2cc3c(c4oc(=O)cc(C)c24)CCC(C)(C)O3)cc1OC,.,?,6.3µM,.,.
CC(C)(C)C(=O)/C(=C/c1ccc(Cl)cc1)n1cncn1,/,15.8µM,?,-102.3,/
SMILES,VACV mCherry inh,FMDV inh,HCV inhibitor,HCMV antiviral,Vaccinia Venus
Cn1nc([N+](=O)[O-])nc1Sc1nnc(-c2ccccc2)o1,.,22µM,.,-90,.
CN1CCN(CC(O)COC(c2ccc(Cl)cc2)c2ccc(Cl)cc2)CC1 (configuration not stated),/,.,5µM,-80,/
Cc1cnc(C)c(Nc2nc(C(N)Cc3ccc(C(F)(F)F)cc3)cs2)n1 (configuration not stated),11.2µM,.,/,.,?
CCC(CC)C(=O)Nc1nnc(SCc2cc(=O)c3ccccc3[nH]2)s1,.,?,/,.,.
CC(=O)OC[C@@H]1CN(Cc2ccccc2)C[C@H](n2cnc3c(N(C)C(C)C)ncnc32)O1,.,.,/,.,.
O=C(COC(=O)C1CC(=O)N(CCc2ccccc2)C1)c1ccc[nH]1 (configuration not stated),.,.,.,.,.
O=C(CN1C(=O)/C(=C/c2cccc(Br)c2)SC1=S)NCCCN1CCOCC1,.,.,.,.,.

# Assay outcomes: PubChem BioAssay, National Center for Advancing Translational Sciences (NCATS)
